# Measurements as given in PubChem BioAssay (NCI).
# This is part of a sample that, as a whole, favours compounds with a hit. Of some 79,000 tested, about 15% had one in any assay. Active and inactive are the calls of the source. No stated cut-off is given here; in the data, active means growth inhibition above about 70%; inactive means the rest.
# Assay: NCI Yeast Anticancer Drug Screen. Data for the rad50 strain (AID 155);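 further: 0% = growth of vehicle-only cultures of the same strain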
# Conditions: S. cerevisiae rad50 strain growth inhibition; at 50.0 µM; stronger effect = higher value
# How it was run: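 Compounds were tested on a yeast strain with an engineered DNA damage repair alteration; the reported value is growth inhibition normalised to vehicle treatment.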
row,SMILES,growth inhibition
1,COc1ccc2c(c1)CCN1CCCc3ccc(OC)cc3C21 (stereo not given),18.9% (inactive)
2,O=C1CN(/C=C(\c2ccccc2)S(=O)Cc2ccccc2)C(=S)N1 (stereo not given),-19.9% (inactive)
3,COC1(OC)N=C(N)C2(C#N)C(C)CC(=O)N(N(C)C)C12C#N (stereo not given),7.15% (inactive)
4,COc1ccc2ccccc2c1C=O,33.5% (inactive)
5,CC(C)NC(=O)OCc1cn2c(c1COC(=O)NC(C)C)CCC2,20.4% (inactive)
6,COC1(OC)C2(Cl)C3=CCCC=C3C1(Cl)C(Cl)=C2Cl,27.5% (inactive)
7,CS(=O)(=O)Cc1cc(-c2ccccc2)no1,15.1% (inactive)
8,CC1=CN(c2ccccc2)S2=C1c1sc3c(c1N2c1ccc(Br)cc1)CCCC3 (stereo not given),0.9% (inactive)
9,O=[N+]([O-])c1ccc(COP(=O)(OCc2ccc([N+](=O)[O-])cc2)OCc2ccc([N+](=O)[O-])cc2)cc1,-8% (inactive)
10,Cn1cnc(=O)c2n[nH]nc21,3.95% (inactive)
11,O=c1c2ccccc2c(=O)n2n1CC=CC2,-6.45% (inactive)
12,CC(C)CCC(C)(C)COC(=O)c1ccc([N+](=O)[O-])cc1 (tested in a mixture with another compound),36.5% (inactive)
13,CSCCC(NC(=O)c1cnc2ccccc2n1)C(=O)O (stereo not given),-4.55% (inactive)
14,COc1cccc(/C=C2/Sc3sc(C(C)=O)c(C)[n+]3C2=O)c1O,-15.9% (inactive)
15,CC(=O)O[C@@H]1CC[C@@]2(C)C(=O)C34C[C@@]5(C)C([C@@H](C)CCCC(C)C)CCC5(C)[C@](O)(O3)C(=O)[C@H]4C2C1(C)C (stereo not given in full),18.4% (inactive)
16,O=[N+]([O-])/C(Cl)=C(\NCCO)C(Cl)=C(Cl)Cl,15.6% (inactive)
17,CN(C)CCNC(=O)c1ccc2nc3c(nc2c1)C(=O)c1ccccc1-3,-9.4% (inactive)
18,Ic1ccc(N=Nc2ccccc2)cc1,-8% (inactive)
19,CC(=O)c1cccc(C)n1,29.8% (inactive)
20,C1CCCCCc2c(-c3n[nH]c4c3CCCCCCCCCC4)n[nH]c2CCCC1,-8.1% (inactive)

row,SMILES,growth inhibition
1,O=C(CCl)Nc1cc(Cl)c(Cl)cc1Cl,32.4% (inactive)
2,CCN(C(=O)c1ccc([N+](=O)[O-])cc1)C(c1ccccc1)P(=O)(c1ccccc1)c1ccccc1 (stereo not given),-12.4% (inactive)
3,O=C1CCSC(=S)N1c1ccc(F)cc1F,18% (inactive)
4,Cc1ccc(C(=O)OCC2OC(Cl)CC2OC(=O)c2ccc(C)cc2)cc1 (stereo not given),22.6% (inactive)
5,O=C1OCC/C1=C1/Nc2ccccc2NC1=O,-13.1% (inactive)
6,Cc1cc2c(=O)[nH]cnc2[nH]1,-5.6% (inactive)
7,O=NNc1ccc(Sc2ccccc2)cn1,6.8% (inactive)
8,CSCC[C@H]1C(=O)N=C(N)N1C(=O)OCc1ccccc1,-5.7% (inactive)
9,CN(C)c1nc(=NCc2cccs2)ss1,71.2% (active)
10,CC1(C#N)N(C(=O)c2ccccc2)c2ccccc2N1C(=O)c1ccccc1,18.6% (inactive)
11,CCCOC(=O)CCCC1=NC2=CC=CC3=NC(C)=NC(=N1)N23,-10.3% (inactive)
12,C=CCc1cc(OC)c2c(c1)C(OC)CC(c1ccc(OC)c(OC)c1)O2 (stereo not given),-3.7% (inactive)
13,CC1C(O)=C(O)c2ccccc2N1O (stereo not given),-9.15% (inactive)
14,CSCC(=O)c1ccccc1,17.4% (inactive)
15,CC(=O)NC(Cc1c[nH]c2ccccc12)C(=O)Oc1ccc([N+](=O)[O-])cc1 (stereo not given),-9.2% (inactive)
16,Cc1cc(Cc2ccc(N)c(C)c2)ccc1N,3.4% (inactive)
17,CC(C)C(O)C(C)(C)C(O)C#N (stereo not given),18.1% (inactive)
18,CCCCC1(O)C(=O)N(c2ccccc2)N(c2ccccc2)C1=O,17.2% (inactive)
19,C[n+]1ccc(/C=C/c2c[nH]c3ccccc23)cc1,6.25% (inactive)
20,COc1cc(/C=C2\C=Cc3ccccc32)ccc1N(C)C,5.45% (inactive)

# Assay: NCI Yeast Anticancer Drug Screen. Data for the sgs1 mgt1 strain (AID 161);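 further: 0% = growth of cultures given vehicle only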
# Conditions: S. cerevisiae sgs1 mgt1 strain, at 50.0 µM, stronger effect = higher value
# How it was run: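 Read-out: growth inhibition vs vehicle controls. Cells: mutant yeast strain deficient in DNA damage repair.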
row,SMILES,growth inhibition
1,COc1ccc2c(c1)CCN1CCCc3ccc(OC)cc3C21 (stereo not given),24.6% (inactive)
2,O=C1CN(/C=C(\c2ccccc2)S(=O)Cc2ccccc2)C(=S)N1 (stereo not given),-28.4% (inactive)
3,COC1(OC)N=C(N)C2(C#N)C(C)CC(=O)N(N(C)C)C12C#N (stereo not given),-27.4% (inactive)
4,COc1ccc2ccccc2c1C=O,40.1% (inactive)
5,CC(C)NC(=O)OCc1cn2c(c1COC(=O)NC(C)C)CCC2,36% (inactive)
6,COC1(OC)C2(Cl)C3=CCCC=C3C1(Cl)C(Cl)=C2Cl,11.7% (inactive)
7,CS(=O)(=O)Cc1cc(-c2ccccc2)no1,8.7% (inactive)
8,CC1=CN(c2ccccc2)S2=C1c1sc3c(c1N2c1ccc(Br)cc1)CCCC3 (stereo not given),-27.5% (inactive)
9,O=[N+]([O-])c1ccc(COP(=O)(OCc2ccc([N+](=O)[O-])cc2)OCc2ccc([N+](=O)[O-])cc2)cc1,2.9% (inactive)
10,Cn1cnc(=O)c2n[nH]nc21,-1.1% (inactive)
11,O=c1c2ccccc2c(=O)n2n1CC=CC2,-1.75% (inactive)
12,CC(C)CCC(C)(C)COC(=O)c1ccc([N+](=O)[O-])cc1 (tested in a mixture with another compound),43.4% (inactive)
13,CSCCC(NC(=O)c1cnc2ccccc2n1)C(=O)O (stereo not given),11.2% (inactive)
14,COc1cccc(/C=C2/Sc3sc(C(C)=O)c(C)[n+]3C2=O)c1O,8.7% (inactive)
15,CC(=O)O[C@@H]1CC[C@@]2(C)C(=O)C34C[C@@]5(C)C([C@@H](C)CCCC(C)C)CCC5(C)[C@](O)(O3)C(=O)[C@H]4C2C1(C)C (stereo not given in full),11.5% (inactive)
16,O=[N+]([O-])/C(Cl)=C(\NCCO)C(Cl)=C(Cl)Cl,38% (inactive)
17,CN(C)CCNC(=O)c1ccc2nc3c(nc2c1)C(=O)c1ccccc1-3,31.3% (inactive)
18,Ic1ccc(N=Nc2ccccc2)cc1,-5.35% (inactive)
19,CC(=O)c1cccc(C)n1,22.1% (inactive)
20,C1CCCCCc2c(-c3n[nH]c4c3CCCCCCCCCC4)n[nH]c2CCCC1,-8.2% (inactive)

row,SMILES,growth inhibition
1,O=C(CCl)Nc1cc(Cl)c(Cl)cc1Cl,58.1% (inactive)
2,CCN(C(=O)c1ccc([N+](=O)[O-])cc1)C(c1ccccc1)P(=O)(c1ccccc1)c1ccccc1 (stereo not given),-15.1% (inactive)
3,O=C1CCSC(=S)N1c1ccc(F)cc1F,18.4% (inactive)
4,Cc1ccc(C(=O)OCC2OC(Cl)CC2OC(=O)c2ccc(C)cc2)cc1 (stereo not given),26.8% (inactive)
5,O=C1OCC/C1=C1/Nc2ccccc2NC1=O,-8.1% (inactive)
6,Cc1cc2c(=O)[nH]cnc2[nH]1,-16.7% (inactive)
7,O=NNc1ccc(Sc2ccccc2)cn1,-3.75% (inactive)
8,CSCC[C@H]1C(=O)N=C(N)N1C(=O)OCc1ccccc1,3.6% (inactive)
9,CN(C)c1nc(=NCc2cccs2)ss1,77.5% (active)
10,CC1(C#N)N(C(=O)c2ccccc2)c2ccccc2N1C(=O)c1ccccc1,46.2% (inactive)
11,CCCOC(=O)CCCC1=NC2=CC=CC3=NC(C)=NC(=N1)N23,-7.45% (inactive)
12,C=CCc1cc(OC)c2c(c1)C(OC)CC(c1ccc(OC)c(OC)c1)O2 (stereo not given),-6.05% (inactive)
13,CC1C(O)=C(O)c2ccccc2N1O (stereo not given),-8.6% (inactive)
14,CSCC(=O)c1ccccc1,9.25% (inactive)
15,CC(=O)NC(Cc1c[nH]c2ccccc12)C(=O)Oc1ccc([N+](=O)[O-])cc1 (stereo not given),24.6% (inactive)
16,Cc1cc(Cc2ccc(N)c(C)c2)ccc1N,-12.8% (inactive)
17,CC(C)C(O)C(C)(C)C(O)C#N (stereo not given),-0.1% (inactive)
18,CCCCC1(O)C(=O)N(c2ccccc2)N(c2ccccc2)C1=O,7.45% (inactive)
19,C[n+]1ccc(/C=C/c2c[nH]c3ccccc23)cc1,3.6% (inactive)
20,COc1cc(/C=C2\C=Cc3ccccc32)ccc1N(C)C,-6.85% (inactive)
